Screening data from PubChem.
HCMV antiviral: inhibitors of human cytomegalovirus | activity change, negative = inhibition, % at 57.5 µM | 410,000 tested, 4.5% active | HFF cells, HCMV-luciferase reporter, 72 h; stronger effect = lower value; in the data active = activity change below about -60%; inconclusive = no clear call, values can overlap the other calls; inactive = above about -39%
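After 16 h attachment at 37C, HFF cells received test compound and HCMV-luciferase (1 PFU/cell); reporter luminescence read 72 h later, data normalized against buffer-only and known inhibitor Salinomycin.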
Vaccinia mCherry: inhibitors of vaccinia virus infection (mCherry reporter signal); Vaccinia virus mCherry reporter infection, fluorescence; Potency, µM (highest dose often 36.5 µM), without a hit: top-dose activity change, negative = inhibition, actives largely listed as inhibitors; 310,000 tested, 0.63% active; calls by dose curve; tested in A549 cells; also: potency is read from the fitted curve at half-maximal effect; nearly all actives have a fitted effect of over 35% in size
Marburg entry inh: Marburg virus entry inhibition | Marburg virus pseudotyped entry inhibition, cell reporter | Potency, µM (top dose mostly 37.8 µM), for the others: at the top dose activity change, negative = inhibition, actives largely listed as inhibitors | 300,000 tested, 1.8% active; calls by dose curve; tested in HEK293 cells; also: potency is read from the fitted curve at half-maximal effect
LASV entry inh: blocks Lassa virus binding to or entry into cells. Lassa virus pseudotype entry inhibition, cell reporter. Potency, µM (top dose mostly 37.9 µM), inactives show at the top dose activity change, negative = inhibition, actives largely listed as inhibitors. 300,000 tested, 1.2% active. AID 540256; calls by dose curve; tested in HEK293 cells; also: potency is read from the fitted curve at half-maximal effect; nearly all actives have a fitted effect of over 50% in size
HCV inh: inhibitors of hepatitis C virus infection; Huh7.5.1 HCVcc-Cre infection, luciferase reporter, 44 h; Potency, µM (titrated, usually from 41.8 µM), inactives show top-dose activity change, negative = inhibition, most hits filed as inhibitors; 340,000 tested, 3.4% active; active = well fitted inhibition curve with a large enough effect; inconclusive = small, poorly fitted or top-dose-only effect, or another doubt; inactive = no such curve, though single readings can be large or run the other way; also: potency is read from the fitted curve at half-maximal effect
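Seed cells (1,000/well) for 4 h; treat with compound and infect with HCVcc-Cre, moi about 0.5. Incubate 44 h, then detect luciferase activity.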
Vaccinia Venus: vaccinia inhibition (Venus reporter); Vaccinia virus Venus reporter expression, fluorescence; Potency, µM (series often up to 36.5 µM), for the others: at the top dose activity change, negative = inhibition, hits mostly inhibitors; 330,000 tested, 0.46% active; calls by dose curve; tested in A549 cells; also: potency is read from the fitted curve at half-maximal effect; nearly all actives have a fitted effect of over 30% in size
Starred values were filed as active, the others as inactive; i = inactive; ? = inconclusive; / = no result given; ! = not confirmed by another sample; [ ] = another dose, or the depositor's remark. A selection: hits, their analogues and other compounds. The true share with any hit is near 7.8%. % is scaled to controls: 0 for no effect and ±100 for the full control effect.

SMILES | HCMV antiviral | Vaccinia mCherry | Marburg entry inh | LASV entry inh | HCV inh | Vaccinia Venus
O=C1CCCC2=C1C(c1ccccc1)NC(=S)N2 (stereo unspecified) | -103* | -1% | -19%[46.1 µM] | -5% | 25% | -9%
Cc1ccc(-c2nn(-c3cc(N4CCNCC4)ccc3[N+](=O)[O-])c(=O)c3ccccc23)cc1 | -68* | -15% | ? | ? | ? | -19%
COc1ccc(/C=c2\s/c(=C\C(=O)C(C)(C)C)[nH]c2=O)cc1O | -5 | / | 1% | / | ? | /
CC(C)=CC(=O)Nc1cccc(S(=O)(=O)NC2=NCCCCC2)c1 | 4 | / | / | / | -1% | /
O=C(Nc1ccccc1)Nc1ccc(F)cc1F | -17 | / | / | / | -13% | /
COCCc1nn2c(=O)cc(COC(=O)COc3ccccc3C)nc2s1 | 16 | -11% | / | 1%[46.1 µM] | / | -4%
CC(=O)c1c(O)cc(O)c(C(C)=O)c1O | / | -14% | / | / | 3.5µM* | -5%
COCCCn1c(C(=O)Nc2ccc3c(c2)OCO3)cc2c(=O)n3cccc(C)c3nc21 | 4 | ? | / | / | / | 5µM*
CC(=O)c1cccc(NC(=O)c2cccc3c(-c4cccnc4)coc23)c1 | ? | 11% | / | / | / | 5%
COc1ccc(-n2c(SCC(=O)Nc3cc(C)cc(C)c3)nc3c(oc4ccccc43)c2=O)cc1 | -3 | -5% | -20%[46.1 µM] | / | / | -7%
CCCCCCN1C[C@@H](n2cc(COC(=O)c3ccccc3)nn2)[C@H](O)C[C@@H]1c1ccc(C)cc1 | -89* | ? | / | / | / | ?
Cc1ccc(S(=O)(=O)/N=C2/C=C(Sc3ncn[nH]3)C(=O)c3ccccc32)cc1 | / | 2.8µM* | ? | 2.9µM* | 4µM* | 7.1µM*
O=C(Cn1nnc(-c2ccccc2)n1)N/N=C/c1cc([N+](=O)[O-])c(Cl)cc1Cl | -27 | i | 6% | 0% | ? | -3%
CC1CC1c1ccc(/C=C(\C#N)C(=O)Nc2cc(Cl)ccc2Cl)o1 (stereo unspecified) | 15 | i | ? | 3% | ? | -15%
O=C1C(Cl)=C(N2CCC(C(=O)O)CC2)C(=O)c2ccccc21 | / | / | / | / | -3% | /
O=c1n(CC2CO2)c(=O)n(CC2CO2)c(=O)n1CC1CO1 (stereo unspecified) | -62* | ? | 0.45µM* | ? | ? | ?
CC(C)(C)c1ccc(S(=O)(=O)Nc2ccc(Cc3ccncc3)cc2)cc1 | ? | -28% | ? | 10µM* | ? | -28%
O=C(Nc1ccc(Br)cc1)c1cc(Br)cc(Br)c1O | -99* | / | / | / | / | /
Cn1nc(C(F)(F)F)c(C(=O)Nc2ccc(F)cc2F)c1Oc1cccc(Cl)c1 | -20 | / | -8% | -2% | ? | /
CCCn1c2c(c(O)c(C(=O)NC)c1=O)CCCC2 | -33 | / | 0% | 6% | ? | -4%
CN(Cc1ccc2ccccc2c1)C(=O)c1ccc(C(F)(F)F)cc1 | -62* | -28% | 2%[46.1 µM] | 20%[46.1 µM] | 2% | 4%
O=Cc1cc2c3c(c1)CCCN3CCC2 | / | -15% | / | / | / | -8%
CC(C)C(=O)N1c2nc(C(C)C)nn2C2(CCCCC2)[C@@H]2CCCC[C@@H]21 | 6 | -6% | -8%[46.1 µM] | 2%[46.1 µM] | / | -18%
Cc1cc(Nc2cccc(F)c2)nc(N2CCOCC2)n1 | 167 | / | / | / | 3.5µM* | /
NC(=S)N/N=C/c1ccc(Br)o1 | ? | ? | / | / | 15% | ?
SMILES | HCMV antiviral | Vaccinia mCherry | Marburg entry inh | LASV entry inh | HCV inh | Vaccinia Venus
CCOC(=O)N1CC(C)N(CC(O)CN2CCOCC2)CC1C (stereo unspecified) | -88* | -13% | 4%[46.1 µM] | 7%[46.1 µM] | 4% | -1%
Cc1cccc(N=C2NN=C(c3ccccc3F)CS2)c1C | -32 | ? | ? | -1%[46.1 µM] | ? | 0%
Ic1ccccc1CNC1C2CCN(CC2)C1C(c1ccccc1)c1ccccc1 (stereo unspecified) | / | / | 4.6µM* | 6.5µM* | / | /
O=C(NCCc1ccccc1)C(=O)NCC(c1ccc2c(c1)OCO2)N1CCOCC1 (stereo unspecified) | 0 | -3% | / | 18%[46.1 µM] | / | -6%
COc1ccccc1N(C)S(=O)(=O)c1ccc(C(=O)OCC(=O)NCCC2=CCCCC2)cc1 | -62* | -10% | ? | -11% | 5% | 7%
CCNC(=O)C1(C)CCCN(C(=O)c2cc(C)n(C(C)(C)C)n2)C1 (stereo unspecified) | 14 | -14% | / | / | / | -8%
CC[C@H](C)[C@@H](C(=O)NCCCCCCCCCCC(=O)N1CCN(C(=O)OC(C)(C)C)CC1)n1cc(CCCCN=C(NC(=O)OC(C)(C)C)NC(=O)OC(C)(C)C)nn1 | / | / | / | / | 15% | /
CCOC(=O)N1CCN(C(=O)c2ccc3nc4ccsc4c(=O)n3c2)CC1 | 39 | -6% | / | / | 1% | -4%
Cc1cccc(N(C)S(=O)(=O)c2c(C(=O)N3CCCCCC3)c(C)n(C)c2C)c1 | -8 | -6% | / | 0%[46.1 µM] | / | -11%
CC1CC(C)CN(CC(O)COCCOc2ccc(Br)cc2)C1 (stereo unspecified) | -34 | -15% | 13µM* | ? | ? | -15%
C=CCOc1ccccc1C(=O)/C=C1/C(=O)Nc2ccccc21 | -103* | / | / | / | -13% | /
CCOC(=O)N1CCN(C(=O)CCC(=O)c2ccc(OCC)cc2)CC1 | -28 | -10% | 13%[46.1 µM] | 11µM* | 10% | 2%
COC(=O)C1=C[C@H]([C@@H](C)[C@H](OC)c2ccccc2Br)[C@H]2[C@H]1c1ccccc1N2C | / | / | -16%[14.2 µM] | ? | / | /
CCCCC(O)(CCCC)C(=O)N/N=C(\C)c1ccc(Cl)cc1 | -8 | ? | 11µM* | -44%[46.1 µM] | -18% | -12%
O=c1cc(-c2ccccc2)nc(SCc2nc(-c3cccc(C(F)(F)F)c3)no2)[nH]1 | 0 | i | / | 12%[46.1 µM] | / | -7%
CCN(Cc1ccc(Cl)s1)C(=O)c1cccc(OCc2c(C)noc2C)c1 | -28 | -12% | -26% | ? | ? | -21%
O=S(=O)(c1ccc(OCC(O)CN2CCN(c3ccc(F)cc3)CC2)cc1)N1CCOCC1 (stereo unspecified) | -16 | -8% | 2% | -21% | -24% | -23%
Cc1nc2ccccn2c(=O)c1CCN1CCC(C(=O)c2ccc(F)cc2)CC1 | -38 | i | 6.3µM*! | -10% | ? | -9%
